# According to the supplement of paper PMC8728848:
# Only a selection was taken, and the strongest signals are over-represented in it overall.
# Columns and labels:
# Experiment in all cases: glycan array binding signal (z-score within array); higher = stronger binding
# Settings in all cases: glycan notation: IUPAC condensed, linker removed
# [1] = target: Fuc(a1-2)Gal(b1-3)GalNAc(b1-3)Gal(a1-4)Gal(b1-4)Glc
# How it was run: (§1)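 Glycan array binding is given as a within-array Z-score, which can be read as non-binding when negative. The arrays, 3228 of them, came from the Consortium for Functional Glycomics database and were retained only where the protein sequence was available. Z-scores were averaged across arrays of the same protein sequence at different concentrations or buffers and across linkers.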
# [2] = target: Fuc(a1-2)Gal(b1-4)GlcNAc(b1-2)Man
# How it was run: as §1
# [3] = target: Fuc(a1-2)Gal(b1-4)GlcNAc(b1-3)[Fuc(a1-2)Gal(b1-4)GlcNAc(b1-6)]GalNAc
# How it was run: as §1
# [4] = target: Fuc(a1-2)Gal(b1-4)[Fuc(a1-3)]GlcNAc(b1-3)Gal(b1-4)[Fuc(a1-3)]GlcNAc(b1-3)Gal(b1-4)[Fuc(a1-3)]GlcNAc
# How it was run: as §1
# [5] = target: Fuc(a1-2)[Gal(a1-3)]Gal(b1-3)GalNAc
# How it was run: as §1
# [6] = target: Fuc(a1-2)[Gal(a1-3)]Gal(b1-3)GlcNAc(b1-3)GalNAc
# How it was run: as §1
# [7] = target: Fuc(a1-2)[Gal(a1-3)]Gal(b1-4)GlcNAc(b1-3)[Fuc(a1-2)[Gal(a1-3)]Gal(b1-4)GlcNAc(b1-6)]GalNAc
# How it was run: as §1
# [8] = target: Fuc(a1-2)[Gal(a1-3)]Gal(b1-4)GlcNAc(b1-6)GalNAc
# How it was run: as §1
# [9] = target: Fuc(a1-2)[GalNAc(a1-3)]Gal(b1-3)GalNAc(a1-3)[Fuc(a1-2)]Gal(b1-4)GlcNAc
# How it was run: as §1
# [10] = target: Fuc(a1-2)[GalNAc(a1-3)]Gal(b1-4)[Fuc(a1-3)]GlcNAc(b1-3)GalNAc
# How it was run: as §1
# Fuc(a1-4)GlcNAc = target: Fuc(a1-4)GlcNAc
# How it was run: as §1
# [11] = target: Gal(a1-3)Gal(b1-3)GlcNAc(b1-6)GalNAc
# How it was run: as §1
# [12] = target: Gal(a1-3)Gal(b1-4)GlcNAc(b1-2)Man(a1-3)[Gal(a1-3)Gal(b1-4)GlcNAc(b1-2)Man(a1-6)]Man(b1-4)GlcNAc(b1-4)GlcNAc
# How it was run: as §1
# Gal(b1-2)Gal = target: Gal(b1-2)Gal
# How it was run: as §1
# [13] = target: Gal(b1-3)GalNAc(b1-4)Gal(b1-4)Glc
# How it was run: as §1
# Gal(b1-3)GlcNAc(b1-2)Man = target: Gal(b1-3)GlcNAc(b1-2)Man
# How it was run: as §1
# [14] = target: Gal(b1-3)GlcNAc(b1-3)Gal(b1-4)GlcNAc(b1-3)Gal(b1-4)GlcNAc(b1-2)[Gal(b1-3)GlcNAc(b1-3)Gal(b1-4)GlcNAc(b1-3)Gal(b1-4)GlcNAc(b1-6)]Man(a1-6)[Gal(b1-3)GlcNAc(b1-3)Gal(b1-4)GlcNAc(b1-3)Gal(b1-4)GlcNAc(b1-2)Man(a1-3)]Man(b1-4)GlcNAc(b1-4)[Fuc(a1-6)]GlcNAc
# How it was run: as §1
# [15] = target: Gal(b1-3)GlcNAc(b1-3)Gal(b1-4)GlcNAc(b1-6)[Gal(b1-3)GlcNAc(b1-3)]Gal(b1-4)Glc
# How it was run: as §1
# [16] = target: Gal(b1-3)[Fuc(a1-4)]GlcNAc
# How it was run: as §1
# [17] = target: Gal(b1-4)GlcNAc(b1-2)Man(a1-3)[Gal(b1-4)GlcNAc(b1-2)Man(a1-6)][Gal(b1-4)GlcNAc(b1-4)]Man(b1-4)GlcNAc(b1-4)[Fuc(a1-6)]GlcNAc
# How it was run: as §1
# [18] = target: Gal(b1-4)GlcNAc(b1-2)Man(a1-3)[GlcNAc(b1-4)][Gal(b1-4)GlcNAc(b1-2)Man(a1-6)]Man(b1-4)GlcNAc(b1-4)GlcNAc
# How it was run: as §1
# [19] = target: Gal(b1-4)GlcNAc(b1-2)Man(a1-6)[GlcNAc(b1-2)Man(a1-3)]Man(b1-4)GlcNAc(b1-4)GlcNAc
# How it was run: as §1
# [20] = target: Gal(b1-4)GlcNAc(b1-2)Man(a1-6)[Man(a1-3)]Man(b1-4)GlcNAc(b1-4)GlcNAc
# How it was run: as §1
# [21] = target: Gal(b1-4)GlcNAc(b1-2)[Gal(b1-4)GlcNAc(b1-6)]Man(a1-6)[Gal(b1-4)GlcNAc(b1-2)Man(a1-3)]Man(b1-4)GlcNAc(b1-4)[Fuc(a1-6)]GlcNAc
# How it was run: as §1
# [22] = target: Gal(b1-4)GlcNAc(b1-3)Gal(b1-4)GlcNAc(b1-2)[Gal(b1-4)GlcNAc(b1-3)Gal(b1-4)GlcNAc(b1-6)]Man(a1-6)[Gal(b1-4)GlcNAc(b1-3)Gal(b1-4)GlcNAc(b1-2)Man(a1-3)]Man(b1-4)GlcNAc(b1-4)GlcNAc
# How it was run: as §1
# [23] = target: Gal(b1-4)GlcNAc(b1-3)Gal(b1-4)GlcNAc(b1-3)Gal(b1-4)GlcNAc(b1-3)Gal(b1-4)GlcNAc(b1-2)Man(a1-3)[Gal(b1-4)GlcNAc(b1-3)Gal(b1-4)GlcNAc(b1-3)Gal(b1-4)GlcNAc(b1-3)Gal(b1-4)GlcNAc(b1-2)Man(a1-6)]Man(b1-4)GlcNAc(b1-4)[Fuc(a1-6)]GlcNAc
# How it was run: as §1
# [24] = target: Gal(b1-4)GlcNAc(b1-3)Gal(b1-4)GlcNAc(b1-3)Gal(b1-4)GlcNAc(b1-3)Gal(b1-4)GlcNAc(b1-3)Gal(b1-4)GlcNAc(b1-2)Man(a1-3)[Gal(b1-4)GlcNAc(b1-3)Gal(b1-4)GlcNAc(b1-3)Gal(b1-4)GlcNAc(b1-3)Gal(b1-4)GlcNAc(b1-3)Gal(b1-4)GlcNAc(b1-2)Man(a1-6)]Man(b1-4)GlcNAc(b1-4)GlcNAc
# How it was run: as §1
# [25] = target: Gal(b1-4)GlcNAc(b1-3)Gal(b1-4)GlcNAc(b1-3)[Gal(b1-4)GlcNAc(b1-3)Gal(b1-4)GlcNAc(b1-6)]GalNAc
# How it was run: as §1
# [26] = target: Gal(b1-4)GlcNAc(b1-3)[Gal(b1-4)GlcNAc(b1-6)]Gal(b1-4)GlcNAc
# How it was run: as §1
# GalNAc(a1-3)Gal = target: GalNAc(a1-3)Gal
# How it was run: as §1
# GalNAc(b1-4)GlcNAc = target: GalNAc(b1-4)GlcNAc
# How it was run: as §1
# [27] = target: Glc(a1-4)Glc(a1-4)Glc(a1-4)Glc
# How it was run: as §1
# [28] = target: GlcNAc(b1-2)[GlcNAc(b1-4)]Man(a1-3)[GlcNAc(b1-4)][GlcNAc(b1-2)[GlcNAc(b1-6)]Man(a1-6)]Man(b1-4)GlcNAc(b1-4)[Fuc(a1-6)]GlcNAc
# How it was run: as §1
# [29] = target: GlcNAc(b1-3)Gal(b1-4)GlcNAc
# How it was run: as §1
# [30] = target: GlcNAc(b1-3)Gal(b1-4)GlcNAc(b1-3)Gal(b1-4)GlcNAc(b1-3)Gal(b1-4)GlcNAc(b1-2)[GlcNAc(b1-3)Gal(b1-4)GlcNAc(b1-3)Gal(b1-4)GlcNAc(b1-3)Gal(b1-4)GlcNAc(b1-6)]Man(a1-6)[GlcNAc(b1-3)Gal(b1-4)GlcNAc(b1-3)Gal(b1-4)GlcNAc(b1-3)Gal(b1-4)GlcNAc(b1-2)Man(a1-3)]Man(b1-4)GlcNAc(b1-4)[Fuc(a1-6)]GlcNAc
# How it was run: as §1
# [31] = target: GlcNAc(b1-3)[GlcNAc(b1-6)]Gal(b1-4)GlcNAc
# How it was run: as §1
# [32] = target: Man(a1-2)Man(a1-2)Man(a1-3)Man
# How it was run: as §1
# [33] = target: Man(a1-2)Man(a1-3)[Man(a1-6)]Man(a1-6)[Man(a1-2)Man(a1-3)]Man(b1-4)GlcNAc(b1-4)GlcNAc
# How it was run: as §1
# Man(a1-6)Man = target: Man(a1-6)Man
# How it was run: as §1
# [34] = target: Neu5Ac(a2-3)Gal(b1-3)GalNAc(b1-4)[Neu5Ac(a2-3)]Gal(b1-4)Glc
# How it was run: as §1
# [35] = target: Neu5Ac(a2-3)Gal(b1-3)[Fuc(a1-4)]GlcNAc(b1-3)Gal(b1-3)[Fuc(a1-4)]GlcNAc
# How it was run: as §1
# Neu5Ac(a2-3)Gal(b1-4)Glc = target: Neu5Ac(a2-3)Gal(b1-4)Glc
# How it was run: as §1
# [36] = target: Neu5Ac(a2-3)[GalNAc(b1-4)]Gal(b1-4)GlcNAc
# How it was run: as §1
# Neu5Ac(a2-6)Gal(b1-4)Glc = target: Neu5Ac(a2-6)Gal(b1-4)Glc
# How it was run: as §1
# [37] = target: Neu5Ac(a2-6)Gal(b1-4)GlcNAc(b1-2)Man(a1-3)[Neu5Ac(a2-6)Gal(b1-4)GlcNAc(b1-2)Man(a1-6)]Man(b1-4)GlcNAc(b1-4)[Fuc(a1-6)]GlcNAc
# How it was run: as §1
# [38] = target: Neu5Ac(a2-6)GlcNAc(b1-4)GlcNAc(b1-4)GlcNAc
# How it was run: as §1
# [39] = target: Neu5Ac(a2-8)Neu5Ac(a2-8)Neu5Ac(a2-3)Gal(b1-4)Glc
# How it was run: as §1
binder,measurement,setting,value
Na-CTL-1 (Necator americanus) (protein) MQRSFLLLLVVLAGAWAVNTTIPLKLMGGFTPMKYQCVGRVSDIWADVLFLIESSDMITKSGFRQVIAFITATTKKMTIGQDEKQTRVGFITYGEEAKLIYDLDHWRSTEKLSDLVQKIPYVKSSGTNIAAAIALANKVFNSPTHRPNVPKVMVIVANGLKKGSQNPIPVATAFKDFGGIIITIEYTQYDNIQVPILKKIASEGYNIRSNDEDFSVRTLTNMLLQANCFCPDHYVPFRVNNPEFGCFVTAKIPSMWRDAAEMCRAVEEGKLVKVENEEKAAFIMKLVGPKKEAWIGLRYYGNKFQWTDGTKLNADDFNLWPEDIKELNGPHCVSMYQDQKDKKYYWRAGKCLEDMRYVCEVQPCSASNYCSEPVFMYRQKHRALLPAPPPPPN,glycan array binding signal (z-score),[1],-0.262
same,glycan array binding signal (z-score),[2],0.123
same,glycan array binding signal (z-score),[3],-0.753
same,glycan array binding signal (z-score),[4],-0.334
same,glycan array binding signal (z-score),[5],-0.176
same,glycan array binding signal (z-score),[6],-0.06
same,glycan array binding signal (z-score),[7],2.8
same,glycan array binding signal (z-score),[8],-0.539
same,glycan array binding signal (z-score),[9],-0.489
same,glycan array binding signal (z-score),[10],14.8
same,glycan array binding signal (z-score),Fuc(a1-4)GlcNAc,13.6
same,glycan array binding signal (z-score),[11],-0.267
same,glycan array binding signal (z-score),[12],0.692
same,glycan array binding signal (z-score),Gal(b1-2)Gal,-0.582
same,glycan array binding signal (z-score),[13],-0.243
same,glycan array binding signal (z-score),Gal(b1-3)GlcNAc(b1-2)Man,-0.258
same,glycan array binding signal (z-score),[14],1.66
same,glycan array binding signal (z-score),[15],-0.326
same,glycan array binding signal (z-score),[16],-0.259
same,glycan array binding signal (z-score),[17],-0.149
same,glycan array binding signal (z-score),[18],0.121
same,glycan array binding signal (z-score),[19],-0.602
same,glycan array binding signal (z-score),[20],3.16
same,glycan array binding signal (z-score),[21],0.921
same,glycan array binding signal (z-score),[22],2.03
same,glycan array binding signal (z-score),[23],2.87
same,glycan array binding signal (z-score),[24],0.78
same,glycan array binding signal (z-score),[25],-0.05
same,glycan array binding signal (z-score),[26],-0.557
same,glycan array binding signal (z-score),GalNAc(a1-3)Gal,-0.696
same,glycan array binding signal (z-score),GalNAc(b1-4)GlcNAc,1.86
same,glycan array binding signal (z-score),[27],-0.045
same,glycan array binding signal (z-score),[28],-0.111
same,glycan array binding signal (z-score),[29],-0.383
same,glycan array binding signal (z-score),[30],1.69
same,glycan array binding signal (z-score),[31],-0.476
same,glycan array binding signal (z-score),[32],0.039
same,glycan array binding signal (z-score),[33],0.06
same,glycan array binding signal (z-score),Man(a1-6)Man,-0.528
same,glycan array binding signal (z-score),[34],0.065
same,glycan array binding signal (z-score),[35],-0.347
same,glycan array binding signal (z-score),Neu5Ac(a2-3)Gal(b1-4)Glc,2.35
same,glycan array binding signal (z-score),[36],-0.222
same,glycan array binding signal (z-score),Neu5Ac(a2-6)Gal(b1-4)Glc,-0.543
same,glycan array binding signal (z-score),[37],0.041
same,glycan array binding signal (z-score),[38],1.95
same,glycan array binding signal (z-score),[39],-0.34
